Records with an inconclusive call do not appear. Calls of active or inactive are those of the source. Rule for the calls, unless noted: active = hit-call score of the fitted dose curve at least 0.9, where 1 is the maximum; inconclusive = response in the unintended direction; inactive = score below 0.9.
What was measured:
[1] = target: Cellular tumor antigen p53 (Homo sapiens) (UniProt P04637); assay: TOX21_p53_BLA_p2_ratio: Tox21 HCT-116 p53 Agonism Beta-lactamase Assay, Ratio, Phase 2 (AID 2283592)
Sequence of Cellular tumor antigen p53 (Homo sapiens) (P04637 whole entry, looked up): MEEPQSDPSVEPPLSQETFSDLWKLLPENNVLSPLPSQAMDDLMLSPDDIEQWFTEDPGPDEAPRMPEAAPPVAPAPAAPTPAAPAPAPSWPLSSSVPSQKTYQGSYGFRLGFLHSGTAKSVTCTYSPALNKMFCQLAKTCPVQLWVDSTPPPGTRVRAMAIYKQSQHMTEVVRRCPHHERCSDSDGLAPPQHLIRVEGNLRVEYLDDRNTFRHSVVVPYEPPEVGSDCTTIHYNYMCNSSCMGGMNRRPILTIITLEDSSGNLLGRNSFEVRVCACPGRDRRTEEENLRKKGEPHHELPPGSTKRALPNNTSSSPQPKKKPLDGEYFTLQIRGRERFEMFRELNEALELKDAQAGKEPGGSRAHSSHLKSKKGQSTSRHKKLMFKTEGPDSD
Method in brief: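 DMSO-normalized, positive-direction endpoint derived from the 460 nm/530 nm FRET ratio in HCT116 p53 beta-lactamase reporter cells exposed 16 h at 37C and loaded with CCF4-AM for 2 h.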

[2] = TOX21_p53_BLA_p4_viability: Viability Assessment in the Tox21 HCT-116 p53 Agonism Beta-lactamase Assay, Phase 4 (AID 2283597);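 note: hits lower the luminescence signal meaning cytotoxicity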
Method in brief: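 In this multiplexed secondary endpoint, HCT116 cells (4000 per well, compound at 5 h, 16 h treatment) received CellTiter-Glo after the beta-lactamase read. Luminescence after 30 min RT reflects ATP, and falling signal marks cytotoxicity.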

[3] = target: Cellular tumor antigen p53 (Homo sapiens) (UniProt P04637); assay: TOX21_p53_BLA_p5_ratio: Tox21 HCT-116 p53 Agonism Beta-lactamase Assay, Ratio, Phase 5 (AID 2283599)
Method in brief: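 Beta-lactamase reporter ratio (blue 460 nm over green 530 nm, 405 nm excitation) after 2 h CCF4-AM loading, in HCT-116 cells exposed 16 h at 37 C to compounds pinned at 217-fold dilution. Increases relative to DMSO baseline scored.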

[4] = TOX21_p53_BLA_p5_viability: Viability Assessment in the Tox21 HCT-116 p53 Agonism Beta-lactamase Assay, Phase 5 (AID 2283600)
Method in brief: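 Here cell health was gauged by ATP levels in wells holding 4000 cells, each treated 16 h with DMSO-delivered compounds at 217-fold dilution; reduced luminescence marked toxicity.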

[5] = target: Cellular tumor antigen p53 (Homo sapiens) (UniProt P04637); assay: TOX21_p53_BLA_p4_ratio: Tox21 HCT-116 p53 Agonism Beta-lactamase Assay, Ratio, Phase 4 (AID 2283601)
Method in brief: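 Signal is the blue/green (460nm/530nm) ratio of cleaved versus uncleaved CCF4-AM substrate, read after 2 h substrate loading. Cells were HCT116 carrying the p53-responsive beta-lactamase reporter, dosed 16 h at 37C, 5% CO2; CellTiter-Glo measured in parallel.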

[6] = target: Cellular tumor antigen p53 (Homo sapiens) (UniProt P04637); assay: TOX21_p53_BLA_p3_ratio: Tox21 HCT-116 p53 Agonism Beta-lactamase Assay, Ratio, Phase 3 (AID 2283596)
Method in brief: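 Cells were seeded at 4000/well, rested 5 h at 37C, then dosed with DMSO compound solutions (217-fold dilution) for 16 h. CCF4-AM substrate was loaded for 2 h at room temperature, and the 460/530 nm emission ratio was fitted for gain of signal versus DMSO.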

[7] = CCTE_Shafer_MEA_dev_firing_rate_mean: CCTE's Neural Network Formation Assay for Mean Firing Rate, Shafer Lab (AID 2284031; active = hit-call score of the fitted dose curve at least 0.9, where 1 is the maximum; inactive = score below 0.9)
Method in brief: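 Steps: seed rat cortical cells (1.5 x 10^5/well) with laminin on PEI-coated MEA; dose day 0; record DIV 5/7/9/12, full media and compound exchange after DIV 5 and 9 recordings; compute well-mean firing rate AUC.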

[8] = CCTE_Shafer_MEA_dev_per_burst_spike_percent: CCTE's Neural Network Formation Assay for Percent of Spikes in a Burst, Shafer Lab (AID 2284032; active = hit-call score of the fitted dose curve at least 0.9, where 1 is the maximum; inactive = score below 0.9)
Method in brief: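 Value is trapezoidal AUC over recordings on days 5, 7, 9 and 12 of the well-mean fraction of spikes falling in single-electrode bursts; rat cortical cultures exposed continuously from plating, treatment renewed DIV 5 and 9, fitted downward against DMSO.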

[9] = CCTE_Shafer_MEA_dev_active_electrodes_number: CCTE's Neural Network Formation Assay for Number of Active Electrodes, Shafer Lab (AID 2284040)
Method in brief: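 Counts electrodes per well firing at least 5 spikes/min, recorded on days 5, 7, 9 and 12 in rat cortical cultures dosed continuously from plating (treatment refreshed DIV 5, 9). Value is the area under the curve over recordings, fitted downward relative to DMSO.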

[10] = CCTE_Shafer_MEA_dev_burst_rate: CCTE's Neural Network Formation Assay for Burst Rate, Shafer Lab (AID 2284042; active = hit-call score of the fitted dose curve at least 0.9, where 1 is the maximum; inactive = score below 0.9)
Method in brief: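 Primary rat cortical neurons on PEI-coated 48-well MEA plates (laminin added with cells at plating) (16 electrodes/well), exposed from plating to day 12, dosing renewed at DIV 5 and 9. Burst rate averaged over active electrodes, recorded DIV 5, 7, 9, 12, summarized as AUC; loss versus DMSO.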

[11] = CCTE_Shafer_MEA_dev_bursting_electrodes_number: CCTE's Neural Network Formation Assay for Number of Bursting Electrodes, Shafer Lab (AID 2284043)
Method in brief: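 Number of electrodes reaching ≥1 burst every 2 min was recorded at DIV 5, 7, 9 and 12 and collapsed as trapezoidal area under the curve. Cultures were rat cortical neurons on MEA plates, dosed continuously from plating with medium and treatment refreshed on DIV 5 and 9.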

[12] = CCTE_Shafer_MEA_dev_per_burst_interspike_interval: CCTE's Neural Network Formation Assay for Burst Interspike Interval, Shafer Lab (AID 2284044; active = hit-call score of the fitted dose curve at least 0.9, where 1 is the maximum; inactive = score below 0.9)
Method in brief: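 Spontaneous activity of maturing rat cortical networks is recorded on DIV 5, 7, 9 and 12 under chronic compound exposure beginning at plating. Endpoint: burst interspike interval well-mean, collapsed into trapezoidal AUC and fitted in the negative direction relative to DMSO.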

[13] = CCTE_Shafer_MEA_dev_burst_duration_mean: CCTE's Neural Network Formation Assay for Mean Burst Duration, Shafer Lab (AID 2284045; active = hit-call score of the fitted dose curve at least 0.9, where 1 is the maximum; inactive = score below 0.9)
Method in brief: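 Mean single-electrode burst duration (first to last spike), averaged over bursting electrodes per well, then integrated as area-under-curve across recordings at days 5, 7, 9 and 12. Rat cortical cultures on MEAs, compound present from plating, refreshed at feeds.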

[14] = CCTE_Shafer_MEA_dev_inter_network_spike_interval_mean: CCTE's Neural Network Formation Assay for Mean Inter-network Spike Interval, Shafer Lab (AID 2284047; active = hit-call score of the fitted dose curve at least 0.9, where 1 is the maximum; inactive = score below 0.9)
Method in brief: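 Primary rat cortical neurons on 16-electrode MEA wells, exposed from plating day 0 through DIV 12, compound renewed at DIV 5 and 9 media changes. Mean interval between network-spike peaks recorded DIV 5, 7, 9, 12; collapsed as trapezoidal AUC, fitted downward versus DMSO.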

[15] = CCTE_Shafer_MEA_dev_network_spike_number: CCTE's Neural Network Formation Assay for Number of Network Spikes, Shafer Lab (AID 2284048; active = hit-call score of the fitted dose curve at least 0.9, where 1 is the maximum; inactive = score below 0.9;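 note: synchronized bursts across electrodes counted on days 5 7 9 12 and integrated as AUC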)
Method in brief: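 Number of network spikes (coordinated firing across electrodes) recorded on days 5, 7, 9 and 12 and summarised as area under the curve. Rat cortical cultures on MEA, continuous compound exposure with full medium/treatment exchange at DIV 5 and 9.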

[16] = CCTE_Shafer_MEA_dev_network_spike_peak: CCTE's Neural Network Formation Assay for Mean Number of Electrodes in Network Spike, Shafer Lab (AID 2284049; active = hit-call score of the fitted dose curve at least 0.9, where 1 is the maximum; inactive = score below 0.9)
Method in brief: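 Rat cortical primary culture, 1.5 x 10^5 cells/well, 48-well MEA (16 electrodes/well). Dosing day 0 through DIV 12, full media/compound exchange DIV 5, 9. AxIS adaptive spike detection; AUC over days 5/7/9/12; loss-of-signal vs DMSO.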

[17] = CCTE_Shafer_MEA_dev_spike_duration_mean: CCTE's Neural Network Formation Assay for Mean Spike Duration, Shafer Lab (AID 2284051; active = hit-call score of the fitted dose curve at least 0.9, where 1 is the maximum; inactive = score below 0.9;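 note: mean network spike duration pooled as area under curve over DIV 5 to 12 recordings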)
Method in brief: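 Primary rat cortical neurons on 16-electrode MEA wells (PEI-coated, laminin in plating drop), exposed from plating through DIV 12 with compound renewed at DIV 5 and 9. Mean network-spike duration recorded DIV 5, 7, 9, 12; trapezoidal AUC across days, DMSO baseline.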

[18] = CCTE_Shafer_MEA_dev_network_spike_duration_std: CCTE's Neural Network Formation Assay for Standard Deviation of Network Spike Duration, Shafer Lab (AID 2284052; active = hit-call score of the fitted dose curve at least 0.9, where 1 is the maximum; inactive = score below 0.9;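 note: hits are decreases in network spike duration SD versus DMSO vehicle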)
Method in brief: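 Primary rat cortical neurons on PEI-coated 16-electrode MEA wells, exposed from plating day 0 through day 12 with compound renewed at DIV 5 and 9. Network spike duration SD recorded on days 5, 7, 9, 12, collapsed as trapezoidal AUC; loss-of-signal fit versus DMSO.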

[19] = CCTE_Shafer_MEA_dev_per_network_spike_spike_number_mean: CCTE's Neural Network Formation Assay for Mean Number of Spikes in a Network Spike, Shafer Lab (AID 2284053; active = hit-call score of the fitted dose curve at least 0.9, where 1 is the maximum; inactive = score below 0.9)
Method in brief: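 Primary rat cortical neurons on 48-well, 16-electrode MEA plates were exposed from plating to DIV 12, with dosing renewed on DIV 5 and 9. Spikes per network spike (0.05 s peak window) were recorded on DIV 5, 7, 9 and 12 and collapsed as trapezoidal AUC versus DMSO.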

[20] = CCTE_Shafer_MEA_dev_per_network_spike_spike_percent: CCTE's Neural Network Formation Assay for Percent of Spikes in a Network Spike, Shafer Lab (AID 2284054; active = hit-call score of the fitted dose curve at least 0.9, where 1 is the maximum; inactive = score below 0.9)
Method in brief: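 Metric: fraction of spikes falling in a 0.05 s window at network-spike peaks. Recordings were made on days 5, 7, 9 and 12 and collapsed by trapezoidal AUC. Cultures were rat cortical neurons on MEA plates, dosed continuously from plating, re-dosed at media changes.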

[21] = CCTE_Shafer_MEA_dev_LDH: CCTE's Lactate Dehydrogenase Assay for Cytotoxicity in the Neural Network Formation Assay, Shafer Lab (AID 2284068);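 note: exposure for twelve days from plating with re-dosing on DIV 5 and 9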
Method in brief: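 Primary rat cortical neurons were plated on PEI/laminin MEA plates and exposed from day 0 for twelve days, with compound renewed at DIV 5 and 9. Cytotoxicity was determined by spectrophotometric LDH assay relative to DMSO.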

[22] = CCTE_Shafer_MEA_dev_mutual_information_norm: CCTE's Neural Network Formation Assay for Mutual Information Normalization, Shafer Lab (AID 2284091; active = hit-call score of the fitted dose curve at least 0.9, where 1 is the maximum; inactive = score below 0.9)
Method in brief: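 Shared information across electrodes, tracked on days 5, 7, 9 and 12 of network development and collapsed as trapezoidal area under the curve. Rat cortical cultures were treated continuously from plating, with treatment renewed at feeds on DIV 5 and 9; DMSO baseline, negative-direction fit.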

Measured: outcome

CCc1ccc(CC)cc1
inactive: [1] | [2] | [3] | [4] | [5]

C[C@@H]1CC[C@@]2(OC1)O[C@H]1C[C@H]3[C@@H]4CC[C@H]5C[C@@H](O)CC[C@]5(C)[C@H]4CC(=O)[C@]3(C)[C@H]1[C@@H]2C
inactive: [1] | [2] | [3] | [4] | [5]

CCN1CCc2nc(N)oc2CC1
inactive: [1] | [2] | [3] | [4] | [5]

O=c1[nH][nH]c2ccccc12
inactive: [1] | [6] | [5]

c1cc2c3c(c1)ccc1cccc(c13)C2
inactive: [1] | [2] | [3] | [4] | [5] | [7] | [8] | [9] | [10] | [11] | [12] | [13] | [14] | [15] | [16] | [17] | [18] | [19] | [20] | [21] | [22]

COc1ccc([C@@H]2CC(=O)c3c(O)cc(O[C@@H]4O[C@H](CO[C@@H]5O[C@@H](C)[C@H](O)[C@@H](O)[C@H]5O)[C@@H](O)[C@H](O)[C@H]4O)cc3O2)cc1O
inactive: [1] | [2] | [3] | [4] | [5]

c1ccc2nccnc2c1
inactive: [1] | [2] | [3] | [5]

CO[C@@]1(NC(=O)C2SC(=C(C(N)=O)C(=O)O)S2)C(=O)N2C(C(=O)O)=C(CSc3nnnn3C)CS[C@@H]21 (some centres undefined)
inactive: [1] | [6] | [5]

O=C[C@H](O)[C@@H](O)[C@H](O[C@H]1O[C@H](CO)[C@@H](O[C@H]2O[C@H](CO)[C@@H](O)[C@H](O)[C@H]2O)[C@H](O)[C@H]1O)[C@H](O)CO
inactive: [1] | [2] | [3]

— PubChem BioAssay (EPA / NIEHS)
